# Experimental data from paper PMC4336329 (PLoS ONE, 2015).
# Out of some 310,000 compounds screened, about 14,000 (4.5%) showed an effect of 50% or more. Effects have a minus sign here. The list comes from a sample in which strong results are over-represented; it also holds similar structures and randomly drawn compounds.
# Target: human ether-à-go-go-related gene (hERG) potassium channel (human, UniProt Q12809)
# Assay: primary screen, population patch clamp on CHO cells stably expressing hERG; higher = less effect of the substance
# 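Further: peak tail current of the secondary pulse compared with the same well before compound.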
# human ether-à-go-go-related gene (hERG) potassium channel, sequence (Q12809 whole entry, looked up): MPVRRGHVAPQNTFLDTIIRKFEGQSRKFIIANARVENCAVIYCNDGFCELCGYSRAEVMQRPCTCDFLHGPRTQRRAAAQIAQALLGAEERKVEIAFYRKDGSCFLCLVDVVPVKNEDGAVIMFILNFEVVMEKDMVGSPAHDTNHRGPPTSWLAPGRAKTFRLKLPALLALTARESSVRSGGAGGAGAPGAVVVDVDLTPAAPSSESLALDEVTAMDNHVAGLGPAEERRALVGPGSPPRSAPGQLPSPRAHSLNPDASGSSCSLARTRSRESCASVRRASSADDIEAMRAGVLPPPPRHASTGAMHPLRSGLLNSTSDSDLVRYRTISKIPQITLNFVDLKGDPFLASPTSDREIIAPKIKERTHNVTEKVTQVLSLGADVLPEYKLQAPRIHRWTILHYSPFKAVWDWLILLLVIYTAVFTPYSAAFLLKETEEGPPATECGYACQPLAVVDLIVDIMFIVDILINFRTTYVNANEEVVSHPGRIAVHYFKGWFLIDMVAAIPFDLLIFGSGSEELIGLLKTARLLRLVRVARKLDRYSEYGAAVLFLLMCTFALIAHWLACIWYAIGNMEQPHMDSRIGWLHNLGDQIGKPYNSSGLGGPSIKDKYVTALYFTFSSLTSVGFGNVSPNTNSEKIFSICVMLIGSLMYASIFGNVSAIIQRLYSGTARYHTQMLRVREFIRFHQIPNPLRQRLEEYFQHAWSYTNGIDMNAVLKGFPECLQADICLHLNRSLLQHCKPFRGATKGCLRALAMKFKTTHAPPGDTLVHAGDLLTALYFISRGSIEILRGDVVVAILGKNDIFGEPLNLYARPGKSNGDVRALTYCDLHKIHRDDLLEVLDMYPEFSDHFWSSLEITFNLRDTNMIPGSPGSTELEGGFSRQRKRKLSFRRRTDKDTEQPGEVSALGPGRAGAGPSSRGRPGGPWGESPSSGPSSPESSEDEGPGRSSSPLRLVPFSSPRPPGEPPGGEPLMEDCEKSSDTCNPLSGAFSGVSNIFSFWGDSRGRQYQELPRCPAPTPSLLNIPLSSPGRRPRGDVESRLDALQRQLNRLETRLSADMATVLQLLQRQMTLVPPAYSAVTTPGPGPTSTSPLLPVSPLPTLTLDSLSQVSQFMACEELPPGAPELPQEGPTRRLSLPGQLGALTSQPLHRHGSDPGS
row,Compound,"hERG current change (%, negative = inhibition) at 10uM"
1,c1cc2c3c(cccc3c1)C(N1CCCCCC1)=N2,-67%
2,CC(=O)N(CCC(c1ccccc1)c1ccco1)Cc1cccs1 (centres unmarked),-52.9%
3,O=C(NCc1ccccc1Cl)C1CCN(c2ncnc3c2nc2n3CCCCC2)CC1,-30.9%
4,C=CCc1cc(Cl)ccc1OCCN(C)C.O=C(O)C(=O)O,-42%
5,O=C(O)c1cccc(S(=O)(=O)Nc2ccc3c(c2)OCO3)c1,23.4%
6,CCOc1ccc(N(CC(=O)NCc2ccc(OC)cc2)C(=O)CCC(=O)Nc2nccs2)cc1,8.55%
7,CSCCC(NC(=O)COc1ccccc1)C(=O)OCC(=O)c1ccccc1 (centres unmarked),4.14%
8,Cc1csc(N2CCN(c3cc4c(cc3Cl)nc(-c3ccncc3)n4CCCN3CCCC3)CC2)n1,-64.8%
9,CN(CC(=O)Nc1ccc(Cl)c(C(F)(F)F)c1)C(=O)C1CC(=O)N(Cc2ccco2)C1 (centres unmarked),-20.1%
10,CCOc1ccc(C(=O)Nc2ccc(N3CCN(C)CC3)cc2)cc1[N+](=O)[O-],-57.3%
11,Cc1ccc(C)c(COC(=O)c2cc([N+](=O)[O-])ccc2N2CCOCC2)c1,5.73%
12,CCn1c(/C=C/c2c[nH]c3ccccc23)nc2ccccc2c1=O,20.5%
13,COc1cc(OC)c(OC)cc1CN1CCN(C(=O)COc2ccc3ccccc3c2)CC1.O=C(O)C(=O)O,-36.4%
14,CC(c1ccccc1)n1c(N2CCNCC2)nc2c1c(=O)[nH]c(=O)n2C (centres unmarked),6.32%
15,CCC(C)CCN1CCN=C1Nc1ccccc1 (centres unmarked),-1.89%
16,CCNc1nc(NC(C)C)nc(N(C#N)CCOc2ccccc2)n1,-26%
17,Cc1nc2ccccc2c(=O)n1/N=C/c1ccc(O)cc1O,10.4%
18,CCOc1ccccc1CN1CCN(Cc2ccc3cc(F)ccc3n2)CC1CCO (centres unmarked),-65.7%
19,CN(c1ccc(-c2csc(NC(=O)C3CC(=O)N(Cc4ccco4)C3)n2)cc1)S(C)(=O)=O (centres unmarked),-19%

row,Compound,"hERG current change (%, negative = inhibition) at 10uM"
1,O=[N+]([O-])c1cc(C(F)(F)F)ccc1NC1CCN(Cc2ccccc2)C1 (centres unmarked),-66.6%
2,O=C1CSC(=S)N1c1ccc(Cl)c(Cl)c1,20.7%
3,CN(Cc1cn(C)nc1-c1ccc(Oc2ccccc2)cc1)Cc1cnc2ccccn12,-54%
4,Cc1ccc2c(CSc3nnnn3C)cc(=O)oc2c1,-42.4%
5,CC(C)C[C@H](NC(=O)N1CC(=O)Nc2ccccc21)C(=O)N[C@@H](Cc1ccccc1)C(=O)O,13.2%
6,CCn1ccnc1[C@@H]1C[C@H]2CN(c3ccccc3OC)C(=O)[C@]23CCCN13,19.8%
7,COc1cccc(CNCc2cccnc2)c1OCc1ccccc1.Cl,19.3%
8,Cc1ccc(NC(=O)CN2C(=O)NC3(CCCc4ccccc43)C2=O)c([N+](=O)[O-])c1 (centres unmarked),-75.6%
9,O=C(NNc1nc(-c2ccccc2)cs1)c1ccccc1,3.27%
10,Cn1c(CO)cnc1SCc1ccc(Cl)cc1,0.94%
11,Br.CC1CC(C)CN(CC(=O)c2ccc(OC(F)F)cc2)C1 (centres unmarked),-91.5%
12,Cc1cccc(NC(=O)CCN2CCCC(C)C2)c1.Cl (centres unmarked),1.45%
13,COC(=O)c1ccccc1NC(=O)CCC(=O)N1CCSc2ccccc21,-12.1%
14,Cc1ccc(-c2csc(N3CCN(CCCn4c(C(F)(F)F)nc5ccccc54)CC3)n2)cc1,-4.95%
15,CC(C)OCCCn1c(=O)c2ccccc2n2c(CCC(=O)O)nnc12,29.3%
16,OCCC1CN(Cc2cnc(-c3ccc(Cl)cc3)nc2)CCN1C1CCCCC1 (centres unmarked),-73.6%
17,O=C1C2CSCN2C(=O)CN1CCCN1CCN(C(c2ccccc2)c2ccccc2)CC1 (centres unmarked),-53.6%
18,CCN(CC)c1ccc(NC(=O)CN(C)Cc2cccs2)cc1,6.07%
19,CCOc1ccccc1N1CC(C(=O)N2CCN(Cc3ccc(C#N)cc3)CC2)CC1=O (centres unmarked),-67.3%

row,Compound,"hERG current change (%, negative = inhibition) at 10uM"
1,O=C(NNC(=O)c1cc(Cl)ccc1O)c1ccc(NS(=O)(=O)c2cccs2)cc1,-20.7%
2,COc1ccc(N(C(=O)c2cccnc2)S(=O)(=O)c2cc(OC)ccc2OC)cc1,-21.8%
3,CSc1ncccc1C(=O)N1CCCC(N2CCN(c3ccccc3F)CC2)C1 (centres unmarked),-12.4%
4,O=C(CSCC(=O)N1CCCc2ccccc21)Nc1nc(-c2ccccc2)cs1,12.4%
5,CCCc1nc(SCc2ccccc2Cl)n[nH]1,10.7%
6,Cc1ccccc1OCc1nnc(SCC(=O)O)n1-c1ccccc1,14.4%
7,O=C(Nc1nnc(-c2ccccc2)o1)c1cc(-c2cccs2)nc2ccccc12,2.29%
8,COc1ccc(C(=O)NCC(=O)NCC(=O)OCc2ccc(Cl)cc2)cc1,-6.07%
9,O=C(N[C@@H]1CCC(=O)N(CC[C@H](Sc2ccc(Br)cc2)c2ccccc2)CC1)OCc1ccccc1,0.417%
10,O=C1C2C3CCCC3=C3CCCC3C2C(=O)N1c1ccccc1 (centres unmarked),1.8%
11,Cc1ccc(OCC(=O)Nc2cc(-c3nn4c(C)nnc4s3)ccc2C)cc1,-24.7%
12,Cc1ccccc1NC(=O)CSc1nnc(-c2ccco2)n1N,4.14%
13,N#Cc1sc(C(N)=O)c(-c2ccccc2)c1-c1ccccc1,9.86%
14,O=C(CSc1ccc(-c2ccco2)nn1)Nc1ccccc1,-47.6%
15,O=C(NCC1OCCCN1S(=O)(=O)c1ccc(F)cc1)C(=O)NC1CCCC1 (centres unmarked),-15.8%
16,COc1ccc(NC(=O)c2cc3c(=O)n4ccccc4nc3n2C)cc1OC,13.7%
17,COC(CNC(=O)c1ccc2c3c(onc13)-c1ccccc1C2=O)OC,-1.15%
18,Cc1cnc(C(=O)OCC(=O)N(C)CC(=O)Nc2ccccc2Cl)cn1,-2.14%
